The text below walks through data of PubChem BioAssay AID449739 (Vanderbilt High Throughput Screening Facility, 2010).

The campaign covered roughly 100,000 compounds. About 4,200 (4.2%) were called active. The full list was thinned out, with actives kept by preference. A number with no mark means an inactive call.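 How the source made its calls: active means single-dose well whose peak fluorescence ratio is a statistical outlier from its plate by either plate-standardised score or position-corrected B-score; inactive means the rest.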

Voltage-dependent T-type calcium channel subunit alpha-1H (Homo sapiens), sequence (O95180 whole entry, looked up): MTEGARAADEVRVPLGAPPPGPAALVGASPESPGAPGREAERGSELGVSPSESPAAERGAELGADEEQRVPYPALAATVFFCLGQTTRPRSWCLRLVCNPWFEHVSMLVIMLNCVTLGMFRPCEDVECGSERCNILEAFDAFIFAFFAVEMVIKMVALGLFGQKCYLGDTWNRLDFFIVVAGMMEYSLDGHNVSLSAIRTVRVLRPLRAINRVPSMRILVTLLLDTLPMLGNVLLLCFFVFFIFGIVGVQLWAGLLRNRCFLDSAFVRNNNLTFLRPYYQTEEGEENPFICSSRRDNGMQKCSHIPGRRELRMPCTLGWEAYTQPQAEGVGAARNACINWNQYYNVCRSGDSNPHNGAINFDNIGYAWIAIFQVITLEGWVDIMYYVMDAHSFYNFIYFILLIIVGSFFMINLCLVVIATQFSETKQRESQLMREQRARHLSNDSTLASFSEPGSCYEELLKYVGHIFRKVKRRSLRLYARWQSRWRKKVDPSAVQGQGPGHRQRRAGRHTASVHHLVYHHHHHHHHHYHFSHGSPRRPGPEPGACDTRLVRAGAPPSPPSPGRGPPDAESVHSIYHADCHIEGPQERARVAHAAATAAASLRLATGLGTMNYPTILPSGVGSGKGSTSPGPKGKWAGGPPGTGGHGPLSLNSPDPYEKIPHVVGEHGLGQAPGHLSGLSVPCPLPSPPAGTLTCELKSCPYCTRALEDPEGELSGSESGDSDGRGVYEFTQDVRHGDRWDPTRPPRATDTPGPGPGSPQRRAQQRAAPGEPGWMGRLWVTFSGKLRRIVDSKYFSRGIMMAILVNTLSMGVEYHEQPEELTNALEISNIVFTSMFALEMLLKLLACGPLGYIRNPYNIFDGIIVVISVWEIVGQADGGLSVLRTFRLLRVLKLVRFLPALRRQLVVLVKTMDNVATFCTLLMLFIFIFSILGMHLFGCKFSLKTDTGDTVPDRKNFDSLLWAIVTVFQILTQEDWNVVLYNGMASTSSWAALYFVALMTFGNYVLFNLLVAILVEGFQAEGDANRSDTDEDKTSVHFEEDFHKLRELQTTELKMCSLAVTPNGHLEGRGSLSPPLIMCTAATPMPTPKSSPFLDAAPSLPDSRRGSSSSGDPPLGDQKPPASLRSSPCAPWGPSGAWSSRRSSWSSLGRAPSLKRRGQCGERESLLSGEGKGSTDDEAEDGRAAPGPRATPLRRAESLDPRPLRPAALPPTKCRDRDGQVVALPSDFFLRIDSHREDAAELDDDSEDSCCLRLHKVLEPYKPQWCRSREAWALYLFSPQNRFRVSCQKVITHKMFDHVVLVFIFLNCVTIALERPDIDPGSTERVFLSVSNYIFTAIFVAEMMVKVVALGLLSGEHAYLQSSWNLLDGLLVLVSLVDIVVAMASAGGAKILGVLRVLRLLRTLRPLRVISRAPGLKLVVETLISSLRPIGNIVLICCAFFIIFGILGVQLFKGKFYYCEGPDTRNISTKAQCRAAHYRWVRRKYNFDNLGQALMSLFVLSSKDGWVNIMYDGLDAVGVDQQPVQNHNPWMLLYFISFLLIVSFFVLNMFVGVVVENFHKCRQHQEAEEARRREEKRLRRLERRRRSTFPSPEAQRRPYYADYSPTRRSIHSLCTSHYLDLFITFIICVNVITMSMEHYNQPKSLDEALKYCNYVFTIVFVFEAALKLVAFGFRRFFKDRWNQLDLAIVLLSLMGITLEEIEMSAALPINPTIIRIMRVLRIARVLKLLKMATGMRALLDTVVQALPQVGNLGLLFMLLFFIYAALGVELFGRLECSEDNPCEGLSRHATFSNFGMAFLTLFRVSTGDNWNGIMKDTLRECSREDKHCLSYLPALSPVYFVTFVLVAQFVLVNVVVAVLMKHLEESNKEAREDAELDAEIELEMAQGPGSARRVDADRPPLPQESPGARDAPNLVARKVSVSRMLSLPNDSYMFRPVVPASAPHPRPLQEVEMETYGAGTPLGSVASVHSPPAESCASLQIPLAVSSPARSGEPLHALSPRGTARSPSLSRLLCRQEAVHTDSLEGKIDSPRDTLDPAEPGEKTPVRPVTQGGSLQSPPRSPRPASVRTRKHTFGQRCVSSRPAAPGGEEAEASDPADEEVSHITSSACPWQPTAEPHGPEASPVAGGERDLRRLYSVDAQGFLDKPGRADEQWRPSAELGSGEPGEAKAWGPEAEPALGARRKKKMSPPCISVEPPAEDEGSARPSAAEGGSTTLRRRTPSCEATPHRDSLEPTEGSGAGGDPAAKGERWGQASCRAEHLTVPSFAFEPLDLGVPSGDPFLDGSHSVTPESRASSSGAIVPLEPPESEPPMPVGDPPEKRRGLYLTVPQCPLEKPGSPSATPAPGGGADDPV

This experiment concerns the target Voltage-dependent T-type calcium channel subunit alpha-1H (Homo sapiens) (UniProt O95180). The experiment is described as follows: Cav3.2 calcium influx blockers – cell-based, Fluo-4 calcium fluorescence, FDSS, MLSMR library, primary screen (AID 449739). Particulars: Cav3.2-expressing cells, at 10 µM, active compounds read low.
In the case of `Cc1nc(C(=O)NCc2ccccc2)sc1C1(C)CC(c2cccnc2)=NO1` (stereo not given), the B-score was 0.0411.

For the molecule `COC(=O)C1C(=O)NCC1c1ccc(OC)cc1` (stereo not given), the B-score was 0.134.

On to `COC(=O)C1=C(C(=O)OC)[C@@H]2N(C)c3ccccc3[C@@]23C[C@@H](C(=O)OC)N(C(C)=O)C3=N1`, for which the B-score was 0.294.

Consider `CC(C)(C)NCC(O)COc1cccc2[nH]c(=O)[nH]c12` (stereo not given), for which the B-score was 2.63.

For the molecule `O=c1cc(-c2ccccc2)[nH]c2cc(F)ccc12`, the B-score is -1.92.

With `c1ccc2c(CSCc3nc4ccccc4[nH]3)cccc2c1`, the B-score was -7.7 (active).

Turning to `O=c1c2ccccc2nc2n1C(CSc1ccc(F)cc1)CN2` (stereo not given), the B-score was 1.22.

On to `O=C(Cn1nnc(-c2ccc(CN3CCOCC3)cc2)n1)NC1CCCCC1`, for which the B-score is -0.444.

Take `CCC(=O)Nc1ccc(C(=O)Nc2cc(C)on2)cc1`: the B-score is 0.744.

For `CCOC(=O)CN1C(=O)C(=O)c2cc(C)ccc21`, the B-score was 0.0584.

With `CCN1CCN(C(=O)/C=C\C(=O)O)CC1`, the B-score is -0.00536.

For `CC1=NN(Cc2ccccc2)C(=O)/C1=C/c1ccc(N(C)C)cc1`, the B-score is -2.13.

For the molecule `COc1ccc(C(F)(F)F)cc1N/C=C\c1nnnn1-c1ccc(C)cc1`, the B-score was -3.02.

For the molecule `CN1CCN(c2nc3c(c(=O)[nH]c(=O)n3C)n2Cc2cccc3ccccc23)CC1`, the B-score was 0.465.

Take `NCCCC[C@@H]1NC(=O)[C@H](CCC(=O)O)NC(=O)c2cc([N+](=O)[O-])cc(I)c2NCC[C@@H](C(N)=O)NC1=O`: the B-score is 0.612.

In the case of `CC1=C(C)C(=O)OC(C(C)C2CCC3C4CC=C5CC(OC6OC(COC7OC(CO)C(O)C(O)C7O)C(O)C(O)C6O)CC(O)C5(C)C4CCC23C)C1` (stereo not given), the B-score is -0.348.

Consider `N#Cc1nc(COc2ccc(-c3ccccc3)cc2)oc1NCc1cccnc1`, for which the B-score was -1.76.

For `Cc1ccccc1-c1nnc(SCC(=O)NCc2ccc3c(c2)OCO3)n1C`, the B-score is 0.345.

Turning to `Cc1nn(C(=O)c2ccoc2C)c(N)c1-c1ccccc1`, the B-score is -1.25.

With `c1ccc(-n2nnnc2NC2CCCCCC2)cc1`, the B-score was 0.00228.

For `Cc1ccc(Nc2nc(-c3sc(NC(=O)c4ccccc4)nc3C)cs2)cc1`, the B-score is -0.00441.

Consider `Cc1ccc(NC(=S)NC(=O)c2ccc(-c3ccccc3)cc2)cc1`, for which the B-score was -0.678.

For the molecule `COc1ccc(-n2c(SCC(=O)Nc3sc4c(c3C#N)CCCC4)nnc2-c2ccc(O)cc2)cc1`, the B-score was -0.184.

As to `O=C(NCN1CCN(CCO)CC1)c1cnccn1`, the B-score is 0.423.

For `Cc1cc(C(=O)OCC(=O)NCc2ccco2)c(C)n1-c1ccccc1`, the B-score was -4.45 (active).

Turning to `Cc1cccc(NC(=O)CN2C(=O)CNC2=O)c1`, the B-score was -0.246.

On to `CC(C)C(NS(=O)(=O)c1cccs1)C(=O)Nc1nc(C(C)(C)C)cs1` (stereo not given), for which the B-score was -3.54.

As to `CCN1C(=O)N[C@@H](c2ccccc2)[C@H](C(C)=O)[C@H]1C`, the B-score is 0.0204.

For `CS(=O)(=O)N(CC(O)Cn1c2ccccc2c2ccccc21)c1cccc2ccccc12` (stereo not given), the B-score is 1.02.

On to `CCn1c(COc2ccc(OC)cc2)nnc1SCC(=O)Nc1cc(OC)ccc1OC`, for which the B-score was -0.694.

As for `O=C(CC(O)(C(F)(F)F)C(F)(F)F)Nc1ccc(Cl)c(Cl)c1`, the B-score was -6.32 (active).

Consider `N#Cc1ccc(-c2ccc(Cl)cc2)nc1Oc1ccc(F)cc1`, for which the B-score was -0.421.

With `Cc1ccc(Cl)cc1NC(=O)COC(=O)C1CCCCC1`, the B-score was -0.13.

With `O=C(CSc1nc2ccccc2o1)N1CCN(c2ccccc2)CC1`, the B-score is -0.102.

As for `CC(C)(C)n1nnnc1C(c1ccc(Cl)cc1)N1CCSCC1` (stereo not given), the B-score is -2.81 (active).

For `CCOC(=O)c1ccc(NC(=O)c2c(N)n(C)c(=O)[nH]c2=O)cc1`, the B-score is -2.

For `COCC(C)NC(=O)c1ccc(-n2nc(C(F)(F)F)cc2-c2cccs2)cc1` (stereo not given), the B-score is -0.0574.

Regarding `CCN(CC)C(=O)CN(c1cccc(OC)c1)S(=O)(=O)c1ccc(C)cc1`, the B-score was 0.247.

On to `Cc1ccc(C(C(=O)NCc2ccco2)N(CC2CCCO2)C(=O)Cn2nnc3ccccc32)cc1` (stereo not given), for which the B-score was 0.195.

For the molecule `CCC1(CC)Cc2ccccc2-c2nc3ccccc3c(=O)n21`, the B-score is -0.963.

As to `Cn1nc(C(F)(F)F)c(C(=O)Nc2cccc(C(F)(F)F)c2)c1SCc1ccc(Cl)cc1`, the B-score is -4.7.

As for `O=S(=O)(O)c1nc2ccccc2n1Cc1ccc(Cl)cc1`, the B-score was -0.194.

`Cc1ccc(/C=N/NC(=O)C(NC(=O)c2ccccc2)c2n[nH]c(=O)c3ccccc23)cc1` (stereo not given): the B-score was -4.96 (active).

On to `CCCc1[nH]nc2c1C(c1ccc(OC)c(Cn3nc(C)c(Br)c3C)c1)C(C#N)=C(N)O2` (stereo not given), for which the B-score was -0.964.

As for `O=C(NCCSCc1ccccc1)c1ccc(Cl)c(S(=O)(=O)N2CCOCC2)c1`, the B-score was -3.48.

Regarding `Cc1ccccc1N/N=C/c1ccc(N2CCOCC2)cc1`, the B-score was 0.0508.

With `Cc1cccc(NC(=O)C(C)N2C(=O)C3C4CC(C(Br)C4Br)C3C2=O)c1` (stereo not given), the B-score was -4.83 (active).

Regarding `Cc1cccc(NC(=S)Nc2ccc(Br)cc2)c1`, the B-score was -1.14.

Turning to `CC(Cc1cccs1)NC(=O)NC1CCCCC1` (stereo not given), the B-score is -2.2.

Regarding `COC(=O)CCCC1=CC2=CC(=O)C(C)(OC(=O)c3cccs3)C(=O)C2=CN1c1cccc(C#N)c1` (stereo not given), the B-score is 0.181.

`CCCCn1ccnc1C(=O)c1cccc(S(=O)(=O)N2c3ccccc3CC2C)c1` (stereo not given): the B-score was -5.72 (active).

With `COC(=O)C(NC(=O)c1ccc(OC)cc1)(Nc1ncc(S(=O)(=O)c2ccc([N+](=O)[O-])cc2)s1)C(F)(F)F` (stereo not given), the B-score was -8.97 (active).

For the molecule `CCN(CC)S(=O)(=O)c1cccc(C(=O)Nc2ccccc2)c1`, the B-score was 0.194.

`COC(=O)/C(=C\Nc1ccccc1)NC(=O)c1ccc(Cl)cc1Cl`: the B-score was -5.14 (active).

Regarding `Cc1ccc(N2C(=O)C(Cc3ccccc3)NC2=S)cc1` (stereo not given), the B-score was 0.262.

Take `CC(C)n1cnc2c(Nc3cccc(Cl)c3)nc(N(CCO)CCCO)nc21`: the B-score was -0.405.

Turning to `Cc1cnc(NC(=O)CSc2nnc(-c3ccc(Cl)cc3Cl)n2N)s1`, the B-score is -4.55 (active).

Regarding `O=C(NNS(=O)(=O)c1ccc(Cl)cc1)C1CCN(Cc2ccccc2)CC1`, the B-score is 0.455.

Consider `C=CCOC(=O)C1=C(C)NC(C)=C(C(=O)OCC=C)C1c1cccs1`, for which the B-score was -3.25.

As for `CCn1c(CSc2ncccn2)nnc1SCC(=O)N1c2ccccc2CC1C` (stereo not given), the B-score is 0.0736.

Regarding `C[C@H](NC(=O)c1nc[nH]c1C(=O)N[C@@H](C)C(=O)OC(C)(C)C)C(=O)OC(C)(C)C`, the B-score was 0.275.

With `O=C(NC1CC1)C1=C[C@H](c2c[nH]c3ccccc23)C[C@H](OCc2ccc(CO)cc2)O1`, the B-score is -0.0426.

As to `CNC(=O)c1[nH]cnc1C(=O)N[C@@H](CC(C)C)C(=O)OC(C)(C)C`, the B-score was 0.371.

On to `C#CCO[C@@H]1C[C@H](n2cnc3c(=O)[nH]c(NC(=O)C(C)C)nc32)O[C@@H]1CO`, for which the B-score is 0.0144.

As for `COc1cccc(-c2nnc(SCCOc3ccc4c(C)cc(=O)oc4c3)o2)c1`, the B-score was 1.22.

With `COc1cccc(/C=N/NC(=O)c2cccc([N+](=O)[O-])c2)c1OS(=O)(=O)c1ccc(C)cc1`, the B-score was -6.01 (active).

Take `c1cncc(-c2nnc3n2C2(CCCCC2)Cc2ccccc2-3)c1`: the B-score was 0.419.

As to `CCCCNC(=O)C(=O)c1ccccc1NC(C)=O`, the B-score was 0.725.

`COC(=O)c1ccc(Sc2ccc(F)cc2)c(N)c1`: the B-score is -2.9.

In the case of `CCOc1ccc(C(=O)Nc2cc(OC)ccc2OC)cc1`, the B-score is -0.483.

For the molecule `C/C=C(/C)C(=O)Nc1cccc(C2=NOC3(C2)C[C@@H](C(N)=O)N(C(=O)C2(C)CC2)C3)c1` (stereo not given in full), the B-score is -0.695.

Turning to `CCOc1cc(/C=C2/N=C(c3ccc(C(C)(C)C)cc3)OC2=O)cc(Cl)c1OS(C)(=O)=O`, the B-score is -1.04.

Regarding `Cc1ccc(-n2c(C)cc(/C=N/Nc3ccc([N+](=O)[O-])cn3)c2C)c(C)c1`, the B-score is -3.21.

For the molecule `CN(C)c1ccc(NC(=S)N(CCc2ccccc2)C2CC(=O)N(c3c(Cl)cccc3Cl)C2=O)cc1` (stereo not given), the B-score was -7.09 (active).

For the molecule `CCOc1ccc(S(=O)(=O)n2ccnc2)c2ccccc12`, the B-score was 0.109.

As for `COc1cccc(Nc2nnc(SCC(=O)N3CC(C)OC(C)C3)s2)c1` (stereo not given), the B-score is -4.05 (active).

With `Fc1ccccc1COc1ccccc1CNCc1ccncc1`, the B-score is 0.584.

In the case of `Cc1ccc(NC(=O)C2CC(c3ccc(F)cc3)=NO2)cc1` (stereo not given), the B-score was 0.0436.

Turning to `CC1Cc2ccccc2N1C(=O)Cn1cnc2ccccc2c1=O` (stereo not given), the B-score was 0.0523.

Regarding `Cc1[nH]n(-c2cccc(Cl)c2)c(=O)c1/C=N/n1c(C)nc2ccccc2c1=O`, the B-score was -5.96 (active).
